# Values joined by “and” are separate entries in the source; they are usually repeats but may differ in a detail not shown here. Equal entries are not always repeated. About 83,000 compounds went through this panel and 20% of them were active in at least one assay; those are over-represented in the sample as a whole.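 Note: values are percent growth. 100 is the growth of untreated cells, values between 100 and 0 indicate rising inhibition; between -100 and 0 indicates cell death.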 Active and inactive are the calls of the source. Rule for the calls: active = growth percent below 10; inactive = the rest.
# Tests used:
# Assay in all cases: NCI-60 one-dose screen, 48 h (100 = growth as untreated, 0 = no growth, -100 = all killed)
# Details in all cases: 10 µM unless noted
# HCT-15 colon = test system: HCT-15 colon
# HT29 colon = test system: HT29 colon
# SNB-75 CNS = test system: SNB-75 CNS
# SNB-19 CNS = test system: SNB-19 CNS
# U251 CNS = test system: U251 CNS
# PC-3 prostate = test system: PC-3 prostate
# SK-MEL-5 melanoma = test system: SK-MEL-5 melanoma
# UACC-62 melanoma = test system: UACC-62 melanoma
# LOX IMVI melanoma = test system: LOX IMVI melanoma
# SK-MEL-28 melanoma = test system: SK-MEL-28 melanoma
# SK-MEL-2 melanoma = test system: SK-MEL-2 melanoma
# EKVX NSCLC = test system: EKVX NSCLC
# SN12C renal = test system: SN12C renal
# UO-31 renal = test system: UO-31 renal
# TK-10 renal = test system: TK-10 renal
# CAKI-1 renal = test system: CAKI-1 renal
# A498 renal = test system: A498 renal
# CCRF-CEM leukemia = test system: CCRF-CEM leukemia
# MOLT-4 leukemia = test system: MOLT-4 leukemia
# ACHN renal = test system: ACHN renal
SMILES,growth (HCT-15 colon),growth (HT29 colon),growth (SNB-75 CNS),growth (SNB-19 CNS),growth (U251 CNS),growth (PC-3 prostate),growth (SK-MEL-5 melanoma),growth (UACC-62 melanoma),growth (LOX IMVI melanoma),growth (SK-MEL-28 melanoma),growth (SK-MEL-2 melanoma),growth (EKVX NSCLC),growth (SN12C renal),growth (UO-31 renal),growth (TK-10 renal),growth (CAKI-1 renal),growth (A498 renal),growth (CCRF-CEM leukemia),growth (MOLT-4 leukemia),growth (ACHN renal)
CCOc1ccc(Nc2c3ccccc3nc3ccccc23)cc1,91.1% (inactive) and 17.4% (inactive) and 22% (inactive),98% (inactive) and 4.3% (active) and 10.5% (inactive),77.1% (inactive) and 38.2% (inactive) and 21.5% (inactive),91.1% (inactive) and 44.3% (inactive) and 35.2% (inactive),86% (inactive) and 21.4% (inactive) and 28.1% (inactive),90.6% (inactive) and 25.6% (inactive) and 39.5% (inactive),80.6% (inactive) and -65.9% (active) and 0.799% (active),84.8% (inactive) and 18.9% (inactive) and 31.8% (inactive),94.5% (inactive) and 3.66% (active) and 11.5% (inactive),106% (inactive) and 46.8% (inactive) and 66.1% (inactive),104% (inactive) and 34% (inactive) and 72.1% (inactive),42.8% (inactive) and 42.1% (inactive),81.8% (inactive) and 20.6% (inactive) and 27.6% (inactive),62.8% (inactive) and 0.768% (active) and 1.99% (active),93.3% (inactive) and 35.1% (inactive) and 32.7% (inactive),91.3% (inactive) and 6.56% (active) and -17% (active),73.5% (inactive) and 35.5% (inactive) and 72.8% (inactive),99.8% (inactive) and 12.4% (inactive) and 4.91% (active),89.9% (inactive) and -2.2% (active) and -10.9% (active),
S=C(S)N1CCCC1,107% (inactive),76.7% (inactive) and 22.4% (inactive),113% (inactive) and 89% (inactive),99.1% (inactive) and 100% (inactive),85.1% (inactive) and 49% (inactive),84.7% (inactive) and 82.8% (inactive),79.7% (inactive) and 67.8% (inactive),90.9% (inactive) and 105% (inactive),108% (inactive) and 90.2% (inactive),95.1% (inactive) and 107% (inactive),98% (inactive) and 99.7% (inactive),114% (inactive) and 99% (inactive),,88.3% (inactive) and 76.4% (inactive),96.5% (inactive) and 96.3% (inactive),124% (inactive),72.5% (inactive) and 102% (inactive),65.5% (inactive) and 70.7% (inactive),98.7% (inactive) and 107% (inactive),125% (inactive) and 110% (inactive)
CCCCCN(CCCCC)CC(O)c1cc2c(c3ccccc13)CCCC2 (stereo not drawn),52.2% (inactive) and 52.1% (inactive),15.4% (inactive) and 16.2% (inactive),86.9% (inactive) and 70.7% (inactive),88.3% (inactive) and 83.6% (inactive),63% (inactive) and 62% (inactive),35.7% (inactive) and 57.9% (inactive),61.1% (inactive) and 36.3% (inactive),25.4% (inactive) and 58.2% (inactive),43.1% (inactive) and 40.8% (inactive),89.1% (inactive) and 57.1% (inactive),79.1% (inactive) and 97.2% (inactive),77.9% (inactive) and 46% (inactive),72.1% (inactive) and 75.1% (inactive),39.7% (inactive) and 44.7% (inactive),87.5% (inactive) and 73.4% (inactive),34.5% (inactive) and -32% (active),108% (inactive) and 39.3% (inactive),52.9% (inactive) and 57.2% (inactive),,
ClC/C=C/CSc1ncnc2nc[nH]c12,104% (inactive) and 99.7% (inactive),98.4% (inactive) and 95.2% (inactive),108% (inactive) and 92.7% (inactive),98.6% (inactive) and 102% (inactive),96.7% (inactive) and 102% (inactive),100% (inactive) and 98.1% (inactive),100% (inactive) and 112% (inactive),99.9% (inactive) and 103% (inactive),98.7% (inactive) and 97.3% (inactive),111% (inactive) and 101% (inactive),5.9% (active) and 112% (inactive),105% (inactive) and 104% (inactive),105% (inactive) and 100% (inactive),85.9% (inactive) and 87.1% (inactive),108% (inactive),106% (inactive) and 111% (inactive),91.4% (inactive) and 117% (inactive),90.7% (inactive),93.7% (inactive) and 85.3% (inactive),103% (inactive) and 99.2% (inactive)
CC(C)CNC(=O)c1ccccc1C(=O)NC1(C(=O)NCC(C)C)CCCC1,103% (inactive) and 106% (inactive),105% (inactive) and 104% (inactive),87.9% (inactive) and 94.6% (inactive),105% (inactive) and 108% (inactive),109% (inactive) and 105% (inactive),97.9% (inactive) and 96.3% (inactive),106% (inactive) and 115% (inactive),103% (inactive) and 107% (inactive),90.4% (inactive) and 101% (inactive),117% (inactive) and 115% (inactive),103% (inactive) and 100% (inactive),96.7% (inactive) and 109% (inactive),99.8% (inactive) and 107% (inactive),83.5% (inactive) and 86.1% (inactive),111% (inactive) and 114% (inactive),90.6% (inactive) and 98% (inactive),84.2% (inactive) and 123% (inactive),88.4% (inactive) and 104% (inactive),102% (inactive) and 88.6% (inactive),
CN(C)c1ccc(C(=C2C=CC(=[N+](C)C)C=C2)c2ccccc2Cl)cc1,6.9% (active) and -30.6% (active),-38.3% (active) and -24% (active),-58.6% (active) and -96.1% (active),-96.9% (active) and -95.6% (active),-58.3% (active) and -97.7% (active),-19.5% (active),-100% (active) and -96.9% (active),-70.6% (active) and -73.3% (active),-57.2% (active) and -97.2% (active),-93.7% (active) and -96.8% (active),-57.7% (active) and -52.4% (active),15.9% (inactive) and -34.1% (active),,-28.9% (active) and -12.3% (active),-30.6% (active) and -72.4% (active),-16.7% (active),-64% (active) and -87.1% (active),-35.3% (active) and 5.73% (active),-26.3% (active) and 5.09% (active),1.56% (active) and -64% (active)
Cc1n[nH]c(=O)n(/N=C\c2c[nH]c3ccccc23)c1=O,105% (inactive),101% (inactive),84% (inactive),105% (inactive),98.8% (inactive),97.9% (inactive),102% (inactive),107% (inactive),99.4% (inactive),105% (inactive),104% (inactive),109% (inactive),99.8% (inactive),60.6% (inactive),100% (inactive),98.4% (inactive),103% (inactive),95.9% (inactive),91.6% (inactive),
CC(=O)NC(Cc1ccccc1)C(=O)Oc1ccc2ccccc2c1 (stereo not drawn),87.4% (inactive) and 102% (inactive),114% (inactive) and 96.4% (inactive),84.3% (inactive) and 78.1% (inactive),113% (inactive),97.7% (inactive) and 102% (inactive),85.5% (inactive) and 90.6% (inactive),101% (inactive),98.8% (inactive) and 99.8% (inactive),84.9% (inactive) and 87.7% (inactive),117% (inactive) and 105% (inactive),108% (inactive) and 113% (inactive),114% (inactive) and 96.4% (inactive),103% (inactive) and 98.9% (inactive),64.8% (inactive) and 86.6% (inactive),118% (inactive) and 111% (inactive),94.8% (inactive) and 98.1% (inactive),130% (inactive) and 97.2% (inactive),100% (inactive) and 86.6% (inactive),111% (inactive) and 102% (inactive),94.6% (inactive) and 97.4% (inactive)

# From PubChem BioAssay (NCI)
